A number with no mark means an inactive call. No rule for the calls is given here.
B1: design_606_b60ff77f-1541-4e5f-8260-46d5e5f6b85e_1622_dldesign_0_cycle1_af2pred (protein)
chain: NDKELSKKVHEGYELVAEYEQDPSFIKKNKEKAKEIAKKAEEAAKAAEEGAKKYPELAKALEKIAKKAKEVAKEAKKVAK
B2: design_606_b60ff77f-1541-4e5f-8260-46d5e5f6b85e_1625_dldesign_0_cycle1_af2pred (protein)
chain: MAKEKAKKEAKKLTEEAAKKIREAALKEENPLEVAKEITEEVLKKIEEIGKKAGLSEEEIEKLKKEAKKKLAAAAHEAYQERAEEEFE
B3: design_606_b60ff77f-1541-4e5f-8260-46d5e5f6b85e_1627_dldesign_0_cycle1_af2pred (protein)
chain: EEEKKKKYEELLKKAREEMEKLGKEFKKAVEKGDSKAASEAFRKAVKVAREAGEEAKKLGPEGEELEKELSQLLLEIAD
B4: design_606_b60ff77f-1541-4e5f-8260-46d5e5f6b85e_1676_dldesign_0_cycle1_af2pred (protein)
chain: DEAVKKAKELAKKLLEEAKKAAKKGDVETVKAIAKEAKAKAEEAEKNEGFKAAAELYSAYFRIEHMAESLA
B5: design_606_b60ff77f-1541-4e5f-8260-46d5e5f6b85e_1708_dldesign_0_cycle1_af2pred (protein)
chain: NEAEKKLKKVAEDAEKALSEAIKASKDDPEKQKELKEKLEQVKKLYEEGLKGTPEDMAKAAAEMRQLRSEADYVLSNAK
B6: design_606_b60ff77f-1541-4e5f-8260-46d5e5f6b85e_1772_dldesign_0_cycle1_af2pred (protein)
chain: SKKEEVKERVKEVLERAKKVAERGKKAGVDINEASEMMALAYEAKAAAEAGHIEEAEKLMKKAEEKLKKLEKRAKELEA
B7: design_606_b60ff77f-1541-4e5f-8260-46d5e5f6b85e_1785_dldesign_0_cycle1_af2pred (protein)
chain: MTPEERRARGEEELARLAKKIEEARKKAEEDGKKGSQDLFSLAERLENLAESAPEIAEEARALGEEARKLAEKLYS
B8: design_606_b60ff77f-1541-4e5f-8260-46d5e5f6b85e_1975_dldesign_0_cycle1_af2pred (protein)
chain: AEAESQKVLDTAAELEADLILLGYKKPEIKEQALEDAKKVRRNAREAAGLILKDPEKGKKLAEETEKEGKELIKKYEEEV
B9: design_606_b60ff77f-1541-4e5f-8260-46d5e5f6b85e_2038_dldesign_0_cycle1_af2pred (protein)
chain: EAKEKAKLLKEAAKLAKEAAKAAADKEKAKKLATEAADLAIKAGDYKTNGYMESAILNAEAGNAEAAKAAAEKAAKRAEEKAKKL
B10: design_606_b60ff77f-1541-4e5f-8260-46d5e5f6b85e_2039_dldesign_0_cycle1_af2pred (protein)
chain: SEEEEASKRNKELADKIREAVRNMREAYAAMQAALAAGDAAAAKAAADKALAQAKVLEELGLTSQAQSNAAKIKADLAAGLAALAA
B11: design_606_b60ff77f-1541-4e5f-8260-46d5e5f6b85e_2053_dldesign_0_cycle1_af2pred (protein)
chain: SSSLIEENKKEAKEEFNKFAIENGEKRIKEAKELLKKDPEKGKEALKKVLEEAKKLKEKNPEAGEKVEKAAEKALKEA
B12: design_606_b60ff77f-1541-4e5f-8260-46d5e5f6b85e_2076_dldesign_0_cycle1_af2pred (protein)
chain: ATQAEASQAAAEASEARAELEQAAKKLKEEGKEELAKKAEEAAEEARKLLKQAQKADTDTAYKLAQEAKKKLEKELKKAKKA
B13: design_606_b60ff77f-1541-4e5f-8260-46d5e5f6b85e_2085_dldesign_0_cycle1_af2pred (protein)
chain: ERKQEAAELAERLLEKGEKGDEFTGSAYVTRAAHAIGEALGDEEVEKEIEEANKKDVKEGIKLAREKLEELRAA
B14: design_606_b60ff77f-1541-4e5f-8260-46d5e5f6b85e_2092_dldesign_0_cycle1_af2pred (protein)
chain: MEEEKKKKAKELGEKLVEEVKKAAEEAKKTAETGTPEDAEKAKLDLSKKVHEALSELAEIGQKYDWEEAEKAKKEVIEIGKKAVA
B15: design_606_b60ff77f-1541-4e5f-8260-46d5e5f6b85e_2122_dldesign_0_cycle1_af2pred (protein)
chain: GMEEEKERALEEIRRAREEIKKVAEELKEVDPELAKKAEKVLERAERGLEEGEKNPIAAIGMAEIVRDQLENGKKLLAEKKA
B16: design_606_b60ff77f-1541-4e5f-8260-46d5e5f6b85e_2244_dldesign_0_cycle1_af2pred (protein)
chain: ENKEKVKKAKETLKKARKEAEKAVKKGVLTPEQIARIQEKLHKASELIAEAEQEKGEEGKEKAEKALELAKEVLKEVKEAE
B17: design_606_b60ff77f-1541-4e5f-8260-46d5e5f6b85e_2269_dldesign_0_cycle1_af2pred (protein)
chain: ITEDEVVEINNKGSKEGPLWKEAADYAIKALSYKIIAELVLSSENAEEDHKKALAKAEEYEAKYKEKLEKAEKAKKEK
B18: design_606_b60ff77f-1541-4e5f-8260-46d5e5f6b85e_2343_dldesign_0_cycle1_af2pred (protein)
chain: DAEEHAKEAEKAIKEAKAYIEEAIKTGDSEKAHEARQKLAEAEYEAKKVYELDPEKGAKLLKKVEEVKKLLKELQK
B19: design_606_b60ff77f-1541-4e5f-8260-46d5e5f6b85e_2386_dldesign_0_cycle1_af2pred (protein)
chain: KEEEFEKLKQKAAQLILESYDALSKNIEEAKKYLKEALKAAEEAKKVDPEKGEEVLKKVEKTSKSILKSMELAKKA

Biological target: VTCN1, Q7Z7D3
Sequence (Q7Z7D3 whole entry): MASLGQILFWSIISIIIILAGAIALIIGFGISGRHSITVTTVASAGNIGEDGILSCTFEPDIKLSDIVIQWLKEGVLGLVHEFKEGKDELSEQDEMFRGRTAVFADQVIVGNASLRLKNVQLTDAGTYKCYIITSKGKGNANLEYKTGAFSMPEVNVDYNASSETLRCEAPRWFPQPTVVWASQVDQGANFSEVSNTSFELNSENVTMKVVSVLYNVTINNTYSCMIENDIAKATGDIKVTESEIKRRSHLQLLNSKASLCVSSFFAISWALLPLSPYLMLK

Binder	binding in a display sort
B1	not found
B2	not found
B3	not found
B4	not found
B5	not found
B6	not found
B7	not found
B8	not found
B9	not found
B10	not found
B11	not found
B12	not found
B13	not found
B14	not found
B15	not found
B16	not found
B17	not found
B18	not found
B19	not found
